# Laboratory results taken from paper PMC7862700, “An all-to-all approach to the identification of sequence-specific readers for epigenetic DNA modifications on cytosine”.
# Key:
# Assay in all cases: DAPPL (digital affinity profiling via proximity ligation, sequencing); 10 mM Tris-HCl pH 7.5, 50 mM NaCl, 1 mM DTT, 4% glycerol, room temperature, 30 min; GST-TFs on glutathione beads, 16-mer random dsDNA library, 0.1% formaldehyde crosslink after washing; high values mean tight binding
# [1] = target: T1, FLI1 (Homo sapiens, UniProt Q01543 1-452); settings: protein: recombinant; tags: N-terminal GST; dsDNA, one strand shown
# T1 sequence: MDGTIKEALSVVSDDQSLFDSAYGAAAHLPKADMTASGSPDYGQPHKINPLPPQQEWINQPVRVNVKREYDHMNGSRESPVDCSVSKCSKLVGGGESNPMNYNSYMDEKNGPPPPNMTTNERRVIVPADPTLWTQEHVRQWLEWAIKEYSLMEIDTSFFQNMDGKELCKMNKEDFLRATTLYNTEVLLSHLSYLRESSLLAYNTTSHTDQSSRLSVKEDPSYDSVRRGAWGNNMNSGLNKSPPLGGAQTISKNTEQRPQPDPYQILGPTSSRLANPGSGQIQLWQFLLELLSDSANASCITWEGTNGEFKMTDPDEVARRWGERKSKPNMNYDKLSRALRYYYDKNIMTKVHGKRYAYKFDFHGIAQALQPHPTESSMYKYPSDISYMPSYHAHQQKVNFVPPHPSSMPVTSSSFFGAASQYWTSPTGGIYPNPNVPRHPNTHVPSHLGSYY
# Outline: (§1)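 After expression in yeast as GST fusions, human transcription factors were bound to glutathione beads, DNA-barcoded and mixed with a tag-only sample. The pools were incubated with 200 nmole of a 16-mer random double-stranded DNA library in Tris/NaCl/DTT/glycerol buffer (30 min, room temperature), washed and crosslinked with 0.1% formaldehyde. Proximity ligation with BsaI/T4 ligase ran for 1 h at 37 °C, before PCR amplification and sequencing on an Illumina NextSeq500. Binding signal is a hexamer's read frequency for a factor divided by its frequency for the tag-only sample.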
# [2] = target: T2, ELK1 (Homo sapiens, UniProt P19419 1-428); settings: protein: recombinant; tags: N-terminal GST; dsDNA, one strand shown
# T2 sequence: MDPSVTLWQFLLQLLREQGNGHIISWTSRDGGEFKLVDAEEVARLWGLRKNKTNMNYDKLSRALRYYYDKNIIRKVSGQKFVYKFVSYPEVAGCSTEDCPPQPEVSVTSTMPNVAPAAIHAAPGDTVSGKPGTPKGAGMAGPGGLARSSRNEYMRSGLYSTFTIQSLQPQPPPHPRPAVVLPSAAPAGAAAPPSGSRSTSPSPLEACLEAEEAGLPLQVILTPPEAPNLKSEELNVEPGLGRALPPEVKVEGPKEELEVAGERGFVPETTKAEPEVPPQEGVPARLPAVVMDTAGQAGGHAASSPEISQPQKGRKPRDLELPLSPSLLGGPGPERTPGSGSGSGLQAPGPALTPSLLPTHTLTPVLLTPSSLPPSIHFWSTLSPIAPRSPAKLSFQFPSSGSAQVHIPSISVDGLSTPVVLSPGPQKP
# Outline: as §1
# [3] = target: T3, GABPA (Homo sapiens, UniProt Q06546 1-454); settings: protein: recombinant; tags: N-terminal GST; dsDNA, one strand shown
# T3 sequence: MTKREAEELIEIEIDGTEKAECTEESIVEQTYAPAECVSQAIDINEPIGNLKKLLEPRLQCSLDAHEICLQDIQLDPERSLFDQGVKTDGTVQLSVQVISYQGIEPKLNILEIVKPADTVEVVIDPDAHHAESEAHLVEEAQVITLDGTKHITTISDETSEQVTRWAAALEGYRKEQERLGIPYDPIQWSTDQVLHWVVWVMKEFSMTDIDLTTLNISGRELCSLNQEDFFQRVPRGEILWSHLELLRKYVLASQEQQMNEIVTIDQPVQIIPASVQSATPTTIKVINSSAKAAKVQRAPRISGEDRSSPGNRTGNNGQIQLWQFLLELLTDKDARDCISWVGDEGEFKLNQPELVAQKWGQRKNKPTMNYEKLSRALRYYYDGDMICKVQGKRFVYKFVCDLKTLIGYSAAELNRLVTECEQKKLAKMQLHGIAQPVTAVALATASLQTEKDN
# Outline: as §1
# [4] = target: T4, ERG (Homo sapiens, UniProt P11308 1-479); settings: protein: recombinant; tags: N-terminal GST; dsDNA, one strand shown
# T4 sequence: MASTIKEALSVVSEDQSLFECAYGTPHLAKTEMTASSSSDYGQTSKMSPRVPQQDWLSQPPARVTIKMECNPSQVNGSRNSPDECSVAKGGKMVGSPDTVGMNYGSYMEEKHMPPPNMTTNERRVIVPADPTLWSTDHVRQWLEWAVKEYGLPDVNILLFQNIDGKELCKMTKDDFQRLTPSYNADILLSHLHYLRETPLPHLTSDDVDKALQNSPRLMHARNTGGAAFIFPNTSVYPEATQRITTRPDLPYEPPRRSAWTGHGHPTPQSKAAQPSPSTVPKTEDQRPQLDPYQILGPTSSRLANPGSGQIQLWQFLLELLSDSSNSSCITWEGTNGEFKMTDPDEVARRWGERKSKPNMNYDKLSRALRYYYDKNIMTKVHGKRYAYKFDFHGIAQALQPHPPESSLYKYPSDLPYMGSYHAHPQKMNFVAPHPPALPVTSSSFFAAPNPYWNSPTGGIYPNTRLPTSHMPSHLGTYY
# Outline: as §1
# [5] = target: ELF1 (Homo sapiens, UniProt P32519 1-619); settings: protein: recombinant; tags: N-terminal GST; dsDNA, one strand shown
# Sequence of ELF1 (P32519 whole entry): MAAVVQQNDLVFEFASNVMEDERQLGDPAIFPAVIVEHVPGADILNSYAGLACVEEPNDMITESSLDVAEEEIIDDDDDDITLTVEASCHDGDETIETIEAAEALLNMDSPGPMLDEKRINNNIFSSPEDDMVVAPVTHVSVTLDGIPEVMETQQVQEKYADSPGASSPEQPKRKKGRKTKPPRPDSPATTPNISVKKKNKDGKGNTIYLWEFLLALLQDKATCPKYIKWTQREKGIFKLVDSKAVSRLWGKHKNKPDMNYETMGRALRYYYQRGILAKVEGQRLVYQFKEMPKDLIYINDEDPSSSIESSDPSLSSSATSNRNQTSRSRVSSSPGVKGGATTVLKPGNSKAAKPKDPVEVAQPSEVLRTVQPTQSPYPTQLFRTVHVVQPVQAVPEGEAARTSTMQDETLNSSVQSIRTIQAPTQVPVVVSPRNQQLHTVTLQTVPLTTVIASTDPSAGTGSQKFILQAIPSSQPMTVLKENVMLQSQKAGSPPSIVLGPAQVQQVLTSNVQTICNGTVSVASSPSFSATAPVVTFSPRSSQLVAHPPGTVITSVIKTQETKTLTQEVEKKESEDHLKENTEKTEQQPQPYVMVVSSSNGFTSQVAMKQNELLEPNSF
# Outline: as §1
# [6] = target: T5, EHF (Homo sapiens, UniProt Q9NZC4 1-300); settings: protein: recombinant; tags: N-terminal GST; dsDNA, one strand shown
# T5 sequence: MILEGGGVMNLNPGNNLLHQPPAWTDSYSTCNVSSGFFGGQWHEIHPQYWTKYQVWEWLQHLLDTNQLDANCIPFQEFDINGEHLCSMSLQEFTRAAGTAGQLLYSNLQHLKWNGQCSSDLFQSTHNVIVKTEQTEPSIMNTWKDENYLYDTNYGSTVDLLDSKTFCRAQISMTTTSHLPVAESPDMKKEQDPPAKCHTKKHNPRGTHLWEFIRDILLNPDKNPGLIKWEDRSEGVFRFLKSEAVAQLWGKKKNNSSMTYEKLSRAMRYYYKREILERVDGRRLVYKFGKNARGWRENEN
# Outline: as §1
# [7] = target: SPI1 (Homo sapiens, UniProt P17947 1-270); settings: protein: recombinant; tags: N-terminal GST; dsDNA, one strand shown
# Outline: as §1
# [8] = target: SPIB (Homo sapiens, UniProt Q01892 1-262); settings: protein: recombinant; tags: N-terminal GST; dsDNA, one strand shown
# Sequence of SPIB (Q01892 whole entry): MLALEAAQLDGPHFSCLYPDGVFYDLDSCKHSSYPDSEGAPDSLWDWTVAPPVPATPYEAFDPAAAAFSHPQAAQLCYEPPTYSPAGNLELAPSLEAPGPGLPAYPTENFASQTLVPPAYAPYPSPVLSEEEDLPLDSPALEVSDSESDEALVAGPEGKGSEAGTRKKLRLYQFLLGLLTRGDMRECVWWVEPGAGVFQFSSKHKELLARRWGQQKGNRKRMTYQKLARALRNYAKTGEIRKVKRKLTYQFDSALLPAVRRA
# Outline: as §1
# [9] = target: T6, ELK3 (Homo sapiens, UniProt P41970 1-407); settings: protein: recombinant; tags: N-terminal GST; dsDNA, one strand shown
# T6 sequence: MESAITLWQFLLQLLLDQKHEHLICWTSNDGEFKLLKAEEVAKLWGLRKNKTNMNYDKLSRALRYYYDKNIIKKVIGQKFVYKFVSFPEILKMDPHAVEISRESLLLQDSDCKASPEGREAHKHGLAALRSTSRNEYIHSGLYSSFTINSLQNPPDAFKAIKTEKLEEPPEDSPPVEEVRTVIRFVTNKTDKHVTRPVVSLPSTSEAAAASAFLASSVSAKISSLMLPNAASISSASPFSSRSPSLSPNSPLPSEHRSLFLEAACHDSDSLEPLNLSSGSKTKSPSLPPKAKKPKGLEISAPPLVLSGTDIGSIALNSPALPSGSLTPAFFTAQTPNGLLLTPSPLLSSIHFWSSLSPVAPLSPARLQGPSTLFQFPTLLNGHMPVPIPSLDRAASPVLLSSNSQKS
# Outline: as §1
# [10] = target: T7, FEV (Homo sapiens, UniProt Q99581 1-238); settings: protein: recombinant; tags: N-terminal GST; dsDNA, one strand shown
# T7 sequence: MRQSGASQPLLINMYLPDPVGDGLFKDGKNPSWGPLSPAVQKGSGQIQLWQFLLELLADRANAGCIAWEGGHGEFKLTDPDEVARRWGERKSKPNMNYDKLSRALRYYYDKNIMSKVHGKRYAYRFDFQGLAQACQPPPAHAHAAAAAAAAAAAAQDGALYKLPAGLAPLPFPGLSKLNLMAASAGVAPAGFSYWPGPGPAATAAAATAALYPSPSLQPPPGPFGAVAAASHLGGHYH
# Outline: as §1
# [11] = target: ETV5 (Homo sapiens, UniProt P41161 1-510); settings: protein: recombinant; tags: N-terminal GST; dsDNA, one strand shown
# Sequence of ETV5 (P41161 whole entry): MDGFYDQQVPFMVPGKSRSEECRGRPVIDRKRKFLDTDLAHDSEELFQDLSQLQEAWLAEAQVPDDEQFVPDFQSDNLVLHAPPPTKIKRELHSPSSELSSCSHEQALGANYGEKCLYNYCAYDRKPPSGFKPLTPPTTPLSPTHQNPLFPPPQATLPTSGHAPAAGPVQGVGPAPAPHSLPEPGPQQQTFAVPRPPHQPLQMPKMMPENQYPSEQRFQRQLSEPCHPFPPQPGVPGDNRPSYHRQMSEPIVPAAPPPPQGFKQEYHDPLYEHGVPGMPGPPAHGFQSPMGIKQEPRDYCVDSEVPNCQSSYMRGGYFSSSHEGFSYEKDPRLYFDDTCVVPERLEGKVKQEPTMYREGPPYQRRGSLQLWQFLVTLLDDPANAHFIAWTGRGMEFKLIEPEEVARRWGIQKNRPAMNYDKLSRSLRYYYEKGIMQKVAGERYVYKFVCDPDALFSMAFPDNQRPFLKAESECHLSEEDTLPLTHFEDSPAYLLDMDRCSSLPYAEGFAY
# Outline: as §1
# [12] = target: HSF1 (Homo sapiens, UniProt Q00613 1-529); settings: protein: recombinant; tags: N-terminal GST; chain copies: 3; dsDNA, one strand shown
# Sequence of HSF1 (Q00613 whole entry): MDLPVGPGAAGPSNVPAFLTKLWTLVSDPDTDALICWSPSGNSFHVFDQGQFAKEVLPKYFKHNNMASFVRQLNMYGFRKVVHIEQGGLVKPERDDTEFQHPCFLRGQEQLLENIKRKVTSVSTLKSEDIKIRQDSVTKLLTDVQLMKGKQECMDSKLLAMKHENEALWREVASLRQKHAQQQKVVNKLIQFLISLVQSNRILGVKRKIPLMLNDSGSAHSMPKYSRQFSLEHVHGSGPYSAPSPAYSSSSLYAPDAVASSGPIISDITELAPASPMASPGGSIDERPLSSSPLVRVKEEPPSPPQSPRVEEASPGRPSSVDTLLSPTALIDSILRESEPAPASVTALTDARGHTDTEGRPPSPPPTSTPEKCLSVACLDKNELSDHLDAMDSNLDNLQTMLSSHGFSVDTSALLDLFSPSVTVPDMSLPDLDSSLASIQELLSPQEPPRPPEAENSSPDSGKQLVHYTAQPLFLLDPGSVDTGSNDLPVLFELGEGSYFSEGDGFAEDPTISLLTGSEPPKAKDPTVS
# Outline: as §1
# [13] = target: T8, SPIC (Homo sapiens, UniProt Q8N5J4 1-248); settings: protein: recombinant; tags: N-terminal GST; dsDNA, one strand shown
# T8 sequence: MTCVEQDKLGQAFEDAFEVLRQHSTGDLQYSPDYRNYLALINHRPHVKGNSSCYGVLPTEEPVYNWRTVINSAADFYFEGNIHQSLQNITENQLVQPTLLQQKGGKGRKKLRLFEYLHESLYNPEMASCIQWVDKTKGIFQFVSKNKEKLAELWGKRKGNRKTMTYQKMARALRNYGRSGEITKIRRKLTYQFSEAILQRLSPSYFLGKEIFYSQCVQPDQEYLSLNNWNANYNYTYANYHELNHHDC
# Outline: as §1
# [14] = target: ELF4 (Homo sapiens, UniProt Q99607 1-663); settings: protein: recombinant; tags: N-terminal GST; dsDNA, one strand shown
# Sequence of ELF4 (Q99607 whole entry): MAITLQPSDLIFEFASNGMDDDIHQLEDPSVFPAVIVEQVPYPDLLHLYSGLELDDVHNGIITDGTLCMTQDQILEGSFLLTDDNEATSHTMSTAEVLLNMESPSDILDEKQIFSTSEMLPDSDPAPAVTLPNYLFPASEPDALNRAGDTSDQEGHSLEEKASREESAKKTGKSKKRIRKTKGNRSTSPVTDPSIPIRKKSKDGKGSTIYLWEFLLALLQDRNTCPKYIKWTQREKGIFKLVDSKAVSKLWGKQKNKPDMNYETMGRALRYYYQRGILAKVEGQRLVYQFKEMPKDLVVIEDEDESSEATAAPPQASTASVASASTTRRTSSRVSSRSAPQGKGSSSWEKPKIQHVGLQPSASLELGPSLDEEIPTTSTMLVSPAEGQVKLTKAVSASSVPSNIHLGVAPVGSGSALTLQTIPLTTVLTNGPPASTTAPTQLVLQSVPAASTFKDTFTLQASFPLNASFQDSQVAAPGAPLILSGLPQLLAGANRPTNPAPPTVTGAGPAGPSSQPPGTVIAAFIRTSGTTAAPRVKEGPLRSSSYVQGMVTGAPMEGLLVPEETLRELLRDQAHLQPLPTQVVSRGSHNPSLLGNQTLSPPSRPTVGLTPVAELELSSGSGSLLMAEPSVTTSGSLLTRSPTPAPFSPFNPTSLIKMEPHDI
# Outline: as §1
# [15] = target: T9, ELK4 (Homo sapiens, UniProt P28324-2 1-405); settings: protein: recombinant; tags: N-terminal GST; dsDNA, one strand shown
# T9 sequence: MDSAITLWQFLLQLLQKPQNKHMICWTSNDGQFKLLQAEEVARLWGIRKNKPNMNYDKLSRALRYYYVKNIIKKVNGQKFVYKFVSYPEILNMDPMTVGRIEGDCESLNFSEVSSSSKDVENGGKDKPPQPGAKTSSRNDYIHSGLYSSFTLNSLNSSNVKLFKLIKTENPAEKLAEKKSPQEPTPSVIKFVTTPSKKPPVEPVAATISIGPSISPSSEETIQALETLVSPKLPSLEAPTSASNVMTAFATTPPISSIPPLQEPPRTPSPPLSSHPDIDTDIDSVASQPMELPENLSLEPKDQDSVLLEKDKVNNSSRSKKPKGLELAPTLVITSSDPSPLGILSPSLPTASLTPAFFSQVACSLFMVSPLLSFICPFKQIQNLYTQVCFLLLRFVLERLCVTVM
# Outline: as §1
# [16] = target: T10, ETV2 (Homo sapiens, UniProt O00321 1-342); settings: protein: recombinant; tags: N-terminal GST; dsDNA, one strand shown
# T10 sequence: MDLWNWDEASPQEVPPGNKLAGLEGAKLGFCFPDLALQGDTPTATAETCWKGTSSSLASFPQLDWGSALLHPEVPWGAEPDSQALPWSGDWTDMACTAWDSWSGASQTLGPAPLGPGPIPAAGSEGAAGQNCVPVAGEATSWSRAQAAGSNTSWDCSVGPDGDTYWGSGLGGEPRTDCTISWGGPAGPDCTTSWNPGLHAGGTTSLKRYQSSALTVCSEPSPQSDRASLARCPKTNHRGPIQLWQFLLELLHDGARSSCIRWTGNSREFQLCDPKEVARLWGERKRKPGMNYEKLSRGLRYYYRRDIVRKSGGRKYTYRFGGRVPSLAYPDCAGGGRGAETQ
# Outline: as §1
# [17] = target: T11, ELF3 (Homo sapiens, UniProt P78545 1-371); settings: protein: recombinant; tags: N-terminal GST; dsDNA, one strand shown
# T11 sequence: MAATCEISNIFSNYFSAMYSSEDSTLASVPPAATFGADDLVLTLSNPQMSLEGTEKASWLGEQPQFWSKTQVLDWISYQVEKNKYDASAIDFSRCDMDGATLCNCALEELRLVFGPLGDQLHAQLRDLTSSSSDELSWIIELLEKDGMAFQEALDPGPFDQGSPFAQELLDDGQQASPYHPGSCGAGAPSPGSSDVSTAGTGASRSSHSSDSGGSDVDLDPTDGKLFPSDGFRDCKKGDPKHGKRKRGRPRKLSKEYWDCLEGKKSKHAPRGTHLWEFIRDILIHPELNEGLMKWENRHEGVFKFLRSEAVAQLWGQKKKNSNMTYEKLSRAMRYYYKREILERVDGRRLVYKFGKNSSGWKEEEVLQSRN
# Outline: as §1
# [18] = target: CRX (Homo sapiens, UniProt O43186 1-299); settings: protein: recombinant; tags: N-terminal GST; dsDNA, one strand shown
# Sequence of CRX (O43186 whole entry): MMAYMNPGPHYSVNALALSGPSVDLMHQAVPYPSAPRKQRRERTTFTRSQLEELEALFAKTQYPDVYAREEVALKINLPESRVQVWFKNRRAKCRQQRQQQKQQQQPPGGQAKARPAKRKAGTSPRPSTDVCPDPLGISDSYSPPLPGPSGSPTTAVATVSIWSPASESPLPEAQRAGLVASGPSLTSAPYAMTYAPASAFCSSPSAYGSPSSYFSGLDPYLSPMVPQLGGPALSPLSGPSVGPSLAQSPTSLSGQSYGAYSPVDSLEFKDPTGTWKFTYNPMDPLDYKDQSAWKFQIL
# Outline: as §1
# [19] = target: ETV1 (Homo sapiens, UniProt P50549 1-477); settings: protein: recombinant; tags: N-terminal GST; dsDNA, one strand shown
# Sequence of ETV1 (P50549 whole entry): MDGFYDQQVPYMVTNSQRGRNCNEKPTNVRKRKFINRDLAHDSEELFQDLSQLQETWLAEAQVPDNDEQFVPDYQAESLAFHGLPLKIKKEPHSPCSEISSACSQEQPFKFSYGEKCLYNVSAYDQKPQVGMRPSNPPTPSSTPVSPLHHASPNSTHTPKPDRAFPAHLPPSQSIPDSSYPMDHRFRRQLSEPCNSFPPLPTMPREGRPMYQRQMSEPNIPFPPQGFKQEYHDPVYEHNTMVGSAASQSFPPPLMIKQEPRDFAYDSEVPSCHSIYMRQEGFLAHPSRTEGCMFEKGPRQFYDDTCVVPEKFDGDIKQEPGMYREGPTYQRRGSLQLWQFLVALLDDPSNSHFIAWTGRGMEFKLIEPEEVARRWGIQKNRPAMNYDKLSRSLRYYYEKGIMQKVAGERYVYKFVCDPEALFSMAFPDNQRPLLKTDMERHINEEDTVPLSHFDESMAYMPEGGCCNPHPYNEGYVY
# Outline: as §1
sequence,measurement,setting,value
TTCTTG,binding signal,[1],"1.42 fold enrichment (6-mer frequency, TF over GST control)"
same,binding signal,[2],"1.46 fold enrichment (6-mer frequency, TF over GST control)"
same,binding signal,[3],"1.5 fold enrichment (6-mer frequency, TF over GST control)"
same,binding signal,[4],"1.38 fold enrichment (6-mer frequency, TF over GST control)"
same,binding signal,[5],"1.46 fold enrichment (6-mer frequency, TF over GST control)"
same,binding signal,[6],"1.56 fold enrichment (6-mer frequency, TF over GST control)"
same,binding signal,[7],"1.45 fold enrichment (6-mer frequency, TF over GST control)"
same,binding signal,[8],"1.39 fold enrichment (6-mer frequency, TF over GST control)"
same,binding signal,[9],"1.35 fold enrichment (6-mer frequency, TF over GST control)"
same,binding signal,[10],"1.29 fold enrichment (6-mer frequency, TF over GST control)"
same,binding signal,[11],"1.41 fold enrichment (6-mer frequency, TF over GST control)"
same,binding signal,[12],"1.98 fold enrichment (6-mer frequency, TF over GST control)"
same,binding signal,[13],"1.31 fold enrichment (6-mer frequency, TF over GST control)"
same,binding signal,[14],"1.43 fold enrichment (6-mer frequency, TF over GST control)"
same,binding signal,[15],"1.34 fold enrichment (6-mer frequency, TF over GST control)"
same,binding signal,[16],"1.18 fold enrichment (6-mer frequency, TF over GST control)"
same,binding signal,[17],"1.46 fold enrichment (6-mer frequency, TF over GST control)"
same,binding signal,[18],"1.55 fold enrichment (6-mer frequency, TF over GST control)"
same,binding signal,[19],"1.47 fold enrichment (6-mer frequency, TF over GST control)"
